# Shown are actives, neighbours in structure and some others; about 0.77% of the full set was active somewhere.
# NS1 inh: blocks influenza NS1 protein function. Potency, µM (doses to about 46.1 µM), without a hit: at the top dose activity, positive = more growth. hit rate 0.4% among 270,000. AID 2326; note: potency is the fitted concentration of half-maximal effect; actives are rising curves; nearly all actives have a fitted effect of over 50% in size
#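 S. cerevisiae expressing influenza A NS1, grown in glucose, washed, then diluted 1:100 into pH 6.0 -URA galactose medium with 23 nl compound. Growth recovery read as OD600; NS1-free strain serves as control.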
# Tb PYK inh: inhibitors of Trypanosoma brucei pyruvate kinase. Q57TT1. TbPYK enzyme, Kinase-Glo Plus ATP luminescence, 45 min. Potency, µM (titrated, usually from 76.8 µM), without a hit: at the top dose activity, negative = inhibition, usual class: inhibitors. hit rate 0.12% among 410,000; active = well fitted curve in the direction sought with a large enough effect; inconclusive = small, poorly fitted or top-dose-only effect, or another doubt; inactive = no such curve, though single readings can be large; an effect the other way counts as inactive or inconclusive; note: potency is the fitted concentration of half-maximal effect; % is set by controls: 0 for no effect and ±100 for the full control effect; nearly all actives have a fitted effect of over 50% in size
#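 Luminescence from Kinase-Glo Plus, added after a 45-minute room-temperature reaction, served as the end-point read-out. The enzyme and substrate were preincubated with compound before ADP (130 uM final) initiated turnover. Concentration-effect curves came from normalized qHTS data.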
# LmPK inh: LmPK (Leishmania mexicana) enzyme inhibition | Q27686 | purified LmPK, Kinase-Glo ATP luminescence, 1 h | Potency, µM (highest dose often 57.5 µM), for the others: at the highest dose activity change, negative = inhibition, hits mostly inhibitors | hit rate 0.37% among 290,000 | AID 1721; active = well fitted curve in the direction sought with a large enough effect; inconclusive = small, poorly fitted or top-dose-only effect, or another doubt; inactive = no such curve, though single readings can be large; an effect the other way counts as inactive or inconclusive; note: potency is the fitted concentration of half-maximal effect; % is set by controls: 0 for no effect and ±100 for the full control effect
# Target sequence (Q27686 whole entry, looked up): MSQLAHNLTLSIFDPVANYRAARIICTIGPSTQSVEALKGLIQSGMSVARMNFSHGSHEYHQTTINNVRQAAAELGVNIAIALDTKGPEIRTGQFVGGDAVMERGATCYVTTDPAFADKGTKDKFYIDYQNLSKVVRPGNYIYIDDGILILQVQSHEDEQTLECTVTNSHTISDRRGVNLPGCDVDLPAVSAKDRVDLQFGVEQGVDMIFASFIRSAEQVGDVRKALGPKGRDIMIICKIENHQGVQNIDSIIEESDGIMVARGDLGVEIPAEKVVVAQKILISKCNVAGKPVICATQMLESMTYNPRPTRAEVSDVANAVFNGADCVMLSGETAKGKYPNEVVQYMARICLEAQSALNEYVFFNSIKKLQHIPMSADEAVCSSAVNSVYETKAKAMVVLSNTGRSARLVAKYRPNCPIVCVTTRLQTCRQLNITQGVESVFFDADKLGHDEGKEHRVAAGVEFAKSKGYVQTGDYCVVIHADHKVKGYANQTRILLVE
#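 Pyruvate kinase activity monitored as ATP production (luciferase luminescence). Conditions: 0.1 nM enzyme, 0.5 mM PEP, 0.1 mM ADP, 1 h, RT; normalized against uninhibited and no-enzyme wells.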
# RE007 growth inh: less growth of the S. pombe RE007 Vpr strain | Potency, µM (highest dose often 92.2 µM), without a hit: at the highest dose activity change, negative = less growth, hits mostly inhibitors | hit rate 0.21% among 360,000 | S. pombe RE007 Vpr strain, BacTiter-Glo ATP luminescence, 24 h | AID 651644; active = well fitted falling curve with a large enough effect; inconclusive = small, poorly fitted or top-dose-only effect; inactive = no such curve, though single readings can be large or run the other way; note: potency is the fitted concentration of half-maximal effect; % is set by controls: 0 for no effect and ±100 for the full control effect; nearly all actives have a fitted effect of over 50% in size
#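 Fission yeast strain RE007, carrying one chromosomally integrated HIV-1 vpr copy, was seeded at OD 0.01 in PMG+AL medium with 23 nL pinned compound. After 24 h at 30 °C and 99% humidity, viability was read by BacTiter-Glo luminescence.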
# Flu NS1 inh: validation of influenza NS1 protein function inhibitors; shares compounds with NS1 inh; influenza NS1 function cell assay, 15-point titration; activity change, negative = inhibition, % at 32.9 µM; 1,400 tested, under 10 active; AID 492980; note: 0% is about no effect
# PR8 titer: reduces influenza A/PR/8/34 replication in MDCK cells | shares compounds with NS1 inh | MDCK infected influenza A/PR/8/34, virus titer TCID50; active compounds read low | virus titer (log TCID50), log10 TCID50 at 5 µM | hit rate 30% among 95 | AID 504647; call rule not given here
# * = called active by the depositor; ? = inconclusive; / = no result shown; [ ] = dose if it differs, or a comment. Unless noted, calls come from the whole dose curve.
SMILES,NS1 inh,Tb PYK inh,LmPK inh,RE007 growth inh,Flu NS1 inh,others
Clc1ccc(N2CCN(c3ncnc4c3oc3ccccc34)CC2)cc1,?,1%,-4%,-3%,-3,
CCC(=O)O[C@@](Cc1ccccc1)(c1ccccc1)[C@H](C)CN(C)C,/,-2%[157 µM],/,/,/,
Cc1cccc(NCc2n[nH]c(=S)n2-c2ccccc2)c1,13%,?,-18%,-17%,/,
COc1cc(OC)cc(-c2nnc(SCC(=O)N3CCC(C)CC3)o2)c1,/,-9%,/,/,/,
O=C(Nc1nc(-c2ccco2)c(-c2ccco2)s1)C1CC(=O)N(c2ccc3c(c2)OCCO3)C1 (stereo not drawn),10µM*,?,6%,-10%,15,
O=C(COc1ccc2c(c1)oc(=O)c1ccccc12)NC(Cc1ccc(Cl)cc1)C(=O)O (stereo not drawn),11µM*,2%,-8%,12%,22,
O=C(Nc1nnc(S(=O)(=O)N2CCN(c3ccc(F)cc3)CC2)s1)c1ccccc1,2.2µM*,1%,6%,-6%,-21,
CC(C)CC(C(=O)O)N1C(=O)C2C3CC(C2C1=O)C1C(c2ccccc2)c2sc(=O)[nH]c2SC31 (stereo not drawn),?,?,-1%,-9%,36,
Cn1cc([N+](=O)[O-])c(C(=O)n2cccn2)n1,?,1%,8%,17%,0,
CN(C)S(=O)(=O)c1ccc(N2CCCC2)c(C(=O)Nc2nc3c(ccc4ccccc43)s2)c1,14µM*,5%,0%,7%,-7,
Cc1ccc(Cn2c(SCC(=O)N3CC(=O)Nc4ccccc43)nc3ccccc3c2=O)cc1,13µM*,-11%,1%,-2%,6,
Cc1cc2nc(-c3ccc(SCC(=O)Nc4ccc5c(c4)OCCO5)nc3)[nH]c2cc1C,1.3µM*,0%,0%,-29%,-1,
COC(=O)C1=C(C(=O)OC)[C@@H]2N(Cc3ccccc3)c3ccccc3[C@@]23C[C@@H](C(=O)OC)N(S(=O)(=O)c2ccc(C#N)cc2)C3=N1,/,/,4%[11.5 µM],/,/,
CC(=O)C[C@H]1[C@H](O[C@H]2[C@H](OC(C)C(=O)N[C@@H](C)C(=O)N[C@H](CCC(=O)N[C@@H](CCCCN)C(=O)N[C@H](C)C(=O)O)C(N)=O)[C@@H](NC(=O)O)C(O)O[C@@H]2CO)O[C@H](CO)[C@@H](O)[C@@H]1O (stereo partly drawn),/,-5%,/,/,/,
CCn1cc2nc(SCc3cc(C)ccc3C)n(CCc3ccccc3)c(=O)c2n1,/,-2%,/,/,/,
CCC(C)N(C(=O)COC(=O)c1[nH]c(C)c(C(C)=O)c1C)C1CCS(=O)(=O)C1 (stereo not drawn),3.2µM*,0%,6%,6%,1,
Cc1ccccc1OCc1nc2c3cnn(-c4cccc(F)c4)c3ncn2n1,/,-5%,/,/,/,
CC(C)(S)C(=O)NC(CS)C(=O)O (stereo not drawn),/,0%,/,/,/,
Cc1ccc(S(=O)(=O)C/N=C(/NC(=S)N(c2ccccc2)c2ccccc2)c2ccccc2)cc1,10µM*,-26%,-12%,2%,?,
O=c1c(Cc2ccccc2)c(O)nc2n1CCCS2,0%,11%,-2%,-8%,/,
COc1ccc(-c2nc3c(c4c2C[C@H](c2ccccc2)OC4)CN(S(=O)(=O)c2ccc(C)cc2)CC3)c(C)c1,/,/,-3%[11.5 µM],/,/,
CC1CC(C)CN(CCCNC(=O)c2ccc3c(c2)ncn3C2CCCC2)C1 (stereo not drawn),?,2%,8%,-2%,-38,
Cc1ccc(C2=CC(c3cccs3)n3nnnc3N2)cc1 (stereo not drawn),3.2µM*,-16%,1%,2%,-4,
Cc1cc(-c2ccccc2)c2c(=O)[nH][nH]c2n1,10µM*,1%,-1%,-16%,?,
O=C(O)c1ccccc1-c1ccccc1C(=O)Nc1ccccc1-c1ccccc1,10µM*,3%,2%,5%,36,
SMILES,NS1 inh,Tb PYK inh,LmPK inh,RE007 growth inh,Flu NS1 inh,others
COc1ccc2nc(-c3ccc(N)cc3)[nH]c2c1,-1%,-12%,?,-7%,/,
COc1ccc(OC)c(NC(=O)Cn2cnc3onc(-c4ccc(Cl)cc4)c3c2=O)c1,/,-1%,/,/,/,
O=c1cc(O)c2sc3nc(-c4ccccc4)cc(C(F)(F)F)c3c2[nH]1,?,-18%,0%,/,2,
COc1ccc(C2CC(c3cccs3)=NN2c2ccc(C=O)cc2)cc1 (stereo not drawn),11µM*,0%,3%,-20%,4,
CCOC(=O)N1CCN(S(=O)(=O)c2ccc(C(=O)NNc3nc4c(C)cccc4s3)cc2)CC1,10µM*,?,-2%,1%,?,
O=C(CN1CCc2ccccc2C1)NCc1ccco1,?,-12%,-7%,-6%,4,
CC(C)Cn1c(N)c(C(=O)COC(=O)c2ccc3ccccc3n2)c(=O)n(C)c1=O,10µM*,2%,-8%,4%,-6,
CC12CCC(C(=O)N(CSC(=S)N/N=C\c3ccccc3Cl)C1=O)C2(C)C (stereo not drawn),10µM*,-6%,0%,27%,?,PR8 titer=6.5*
CCCn1c(=O)c(Cc2ccccc2)c(O)c2ccccc21,?,-4%,7%,-7%,1,
CCCCCCCCCCCCCCCCCC(=O)OCCO,/,1%,/,/,/,
Cc1ccc(S(=O)(=O)OCC(=O)O)cc1,0%,/,/,/,/,
CC(C)(C)c1nnc2sc(SCC(=O)c3ccc(Cl)cc3)nn2c1=O,11µM*,-4%,2%,1%,26,PR8 titer=8.5
CC1CC2(C)Oc3ccccc3C3OCC1(CO)C(C)C32 (stereo not drawn),?,1%,2%,4%,6,
c1ccc(Nc2cc(Nc3ccccc3)[nH]n2)cc1,4.5µM*,0%,10%,-12%,-5,
C[C@@H]1[C@H](O)[C@@H](C)C=CC=CCCC=CC=CC=CC=C[C@H](O[C@H]2O[C@@H](C)[C@H](O)[C@@H](N)[C@@H]2O)CC2O[C@](O)(C[C@@H](O)[C@H](O)CC[C@@H](O)C[C@@H](O)C[C@@H](O)CC(=O)O[C@H]1C)C[C@H](O)[C@H]2C(=O)O,/,0%,/,/,/,
CN(C)c1ccc(C(CNC(=O)c2ccccc2F)c2c[nH]c3ccccc23)cc1 (stereo not drawn),16%,-6%,-6%,4%,/,
COc1cc(/C=N\Nc2nc3ccccc3[nH]2)cc(OC)c1OC,2.8µM*,-5%,9%,2%,-9,
CCOCCCNS(=O)(=O)c1ccc(NC(=O)Cc2c(F)cccc2Cl)cc1,?,-1%,6%,-3%,-14,PR8 titer=8.3
Nc1ccc2nc(-c3cccnc3)[nH]c2c1,8%,1%,-22%,-8%,/,
O=c1c2ccccc2sn1-c1ccc(S(=O)(=O)N2CCCCC2)cc1,-10%,?,/,1%,/,
O=C1C2C3C=CC(CO)(O3)C2C(=O)N1c1ccc(-c2ccccc2)cc1 (stereo not drawn),-163%,/,?,/,/,
O=C(CCSc1ccccc1)NC1CCCCCC1,-3%,2%,-1%,6%,/,
CC1=C(SCc2ccccc2)C(=O)c2ccccc2C1=O,/,-16%,/,?,/,
